According to PubChem BioAssay (Tox21):
Records with an inconclusive call do not appear. Activity calls are given as the source filed them. Unless noted, the call rests on the fitted dose curve.

Legend:
[1] = Nuclear factor erythroid 2-related factor 2/antioxidant responsive element (Nrf2/ARE) small molecule agonists: qHTS cell viability counter screen in human keratinocytes (AID 1919968; active means well fitted curve in the direction sought with a large enough effect in the repeat runs; an effect the other way counts as inactive or inconclusive; further: nearly all actives have a fitted effect of over 55% in size)
In short: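 KeratinoSens cells (HaCaT keratinocytes stably carrying an ARE-luciferase reporter) were seeded at 1,500 cells/well and rested 5 h at 37 C/5% CO2. They were then exposed to compounds in DMSO for 23 h. Viability was read by CellTiter-Fluor fluorescence after 1 h.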

[2] = molecular target: Gonadotropin-releasing hormone receptor (Homo sapiens) (UniProt P30968); test: Human gonadotropin-releasing hormone receptor (GnRHR) small molecule agonists, calcium flux assay in GnRHR-HEK293 cells (AID 1920063); further: nearly all actives have a fitted effect of over 35% in size
Chain of Gonadotropin-releasing hormone receptor (Homo sapiens) (P30968 whole entry, looked up): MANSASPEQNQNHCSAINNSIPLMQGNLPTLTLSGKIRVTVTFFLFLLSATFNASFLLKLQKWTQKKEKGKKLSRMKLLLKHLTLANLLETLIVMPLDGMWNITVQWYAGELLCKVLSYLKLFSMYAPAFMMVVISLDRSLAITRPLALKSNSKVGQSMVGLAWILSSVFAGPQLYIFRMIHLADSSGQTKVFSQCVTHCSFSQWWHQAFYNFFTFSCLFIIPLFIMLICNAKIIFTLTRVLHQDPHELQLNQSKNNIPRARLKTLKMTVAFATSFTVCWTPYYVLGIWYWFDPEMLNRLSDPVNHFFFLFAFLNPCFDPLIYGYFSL
In short: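 HEK293 cells stably expressing human GnRHR were plated 18 h at 37 °C, loaded with calcium dye 1 h at 37 °C, then given compound in agonist mode; fluorescence (Ex/Em 480/540) read kinetically for 3 min at 1 s intervals.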

[3] = molecular target: KiSS-1 receptor (Homo sapiens) (UniProt Q969F8); test: Human kisspeptin (KISS1R) small molecule agonists, calcium flux assay in KISS1R-HEK293 cells (AID 1920064; active means well fitted curve in the direction sought with a large enough effect in the repeat runs; an effect the other way counts as inactive or inconclusive)
Chain of KiSS-1 receptor (Homo sapiens) (Q969F8 whole entry, looked up): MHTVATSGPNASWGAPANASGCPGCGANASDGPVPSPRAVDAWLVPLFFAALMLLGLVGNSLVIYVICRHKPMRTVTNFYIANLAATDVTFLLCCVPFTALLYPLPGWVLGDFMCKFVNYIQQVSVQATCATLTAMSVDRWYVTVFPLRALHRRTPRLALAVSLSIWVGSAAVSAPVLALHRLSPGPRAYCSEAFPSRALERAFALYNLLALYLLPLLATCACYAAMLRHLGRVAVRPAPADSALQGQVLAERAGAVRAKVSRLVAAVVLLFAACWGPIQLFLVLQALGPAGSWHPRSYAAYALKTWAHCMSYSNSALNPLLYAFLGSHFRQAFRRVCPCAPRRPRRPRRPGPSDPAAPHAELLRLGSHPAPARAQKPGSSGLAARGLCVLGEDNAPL
In short: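 HEK293 cells stably expressing human KISS1R were plated 18 h at 37 °C, loaded with calcium dye for 1 h at 37 °C, then given compound by pin tool. Fluorescence (Ex/Em 480/540) was read kinetically for 3 min.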

[4] = G protein-coupled receptor (GPCR) small molecule agonists, calcium flux assay: HEK293 wild type cell line counter screen (AID 1920065)
In short: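 Cells were plated and cultured 18 h at 37 C/5% CO2, then loaded with calcium dye for 1 h at 37 C. Compounds in DMSO were pin-transferred in agonist mode, and fluorescence (Ex/Em 480/540) was read kinetically for 3 min at 1 s intervals.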

[5] = p53 small molecule agonists, cell-based qHTS assay with human liver microsomes (AID 1963577);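 further: p53 response element beta-lactamase reporter cells with liver microsomes plus NADPH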
In short: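 With metabolic activation: human liver microsomes (0.5 mg/mL final) plus NADPH (0.5 mg/mL final) added alongside compounds to p53RE-bla cells; 16 h 37 C exposure; beta-lactamase read by LiveBLAzer fluorescence.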

[6] = p53 small molecule agonists, cell-based qHTS assay with rat liver microsomes (AID 1963578)
In short: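 Metabolic activation by rat liver microsomes and NADPH, each 0.5 mg/mL final, added right after compounds to p53RE-bla reporter cells (4,000/well, plated 5 h earlier). 16 h at 37 C, then LiveBLAzer substrate for 2 h at room temperature in the dark; fluorescence read-out.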

[7] = p53 small molecule agonists, cell-based qHTS assay with human liver microsomes: qHTS cell viability counter screen (AID 1963579); further: nearly all actives have a fitted effect of over 45% in size
In short: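 Metabolic activation used human liver microsomes and NADPH, both 0.5 mg/mL final, over 16 hours at 37 C on p53RE-bla cells (4,000/well). Cytotoxicity measured by CellTiter-Glo luminescence, 30 min at room temperature.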

[8] = p53 small molecule agonists, cell-based qHTS assay with rat liver microsomes: qHTS cell viability counter screen (AID 1963580); further: nearly all actives have a fitted effect of over 45% in size
In short: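 In HCT-116 cells carrying a p53 response element-bla reporter, compounds were metabolically activated in situ by rat liver microsomes with NADPH over 16 h. Cell ATP content then served as the cytotoxicity measure.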

[9] = p53 small molecule agonists, cell-based qHTS assay: qHTS cell viability counter screen (AID 1963581); further: nearly all actives have a fitted effect of over 45% in size
In short: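 p53RE-bla HCT-116 cells were exposed to compounds for 16 h at 37 C; after the beta-lactamase FRET read in the same wells, CellTiter-Glo was added and luminescence (intracellular ATP) read after 30 min at room temperature.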

[10] = p53 small molecule agonists, cell-based qHTS assay (AID 1963582; active means well fitted activation curve with a large enough effect in the signal ratio in the repeat runs, not every such curve was filed as active; the % refers to the signal ratio)
In short: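 p53RE-bla beta-lactamase reporter cells rested 5 h at 37 C/5% CO2, then received compounds in DMSO by pin transfer and were incubated 16 h at 37 C. LiveBLAzer B/G FRET substrate was loaded for 2 h at room temperature before fluorescence reading.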

[11] = molecular target: 5-hydroxytryptamine receptor 2A (Homo sapiens) (UniProt P28223); test: 5-hydroxytryptamine receptor 2A (HTR2A) small molecule antagonists, cell-based qHTS assay (AID 1963586); further: nearly all actives have a fitted effect of over 45% in size
Chain of 5-hydroxytryptamine receptor 2A (Homo sapiens) (P28223 whole entry, looked up): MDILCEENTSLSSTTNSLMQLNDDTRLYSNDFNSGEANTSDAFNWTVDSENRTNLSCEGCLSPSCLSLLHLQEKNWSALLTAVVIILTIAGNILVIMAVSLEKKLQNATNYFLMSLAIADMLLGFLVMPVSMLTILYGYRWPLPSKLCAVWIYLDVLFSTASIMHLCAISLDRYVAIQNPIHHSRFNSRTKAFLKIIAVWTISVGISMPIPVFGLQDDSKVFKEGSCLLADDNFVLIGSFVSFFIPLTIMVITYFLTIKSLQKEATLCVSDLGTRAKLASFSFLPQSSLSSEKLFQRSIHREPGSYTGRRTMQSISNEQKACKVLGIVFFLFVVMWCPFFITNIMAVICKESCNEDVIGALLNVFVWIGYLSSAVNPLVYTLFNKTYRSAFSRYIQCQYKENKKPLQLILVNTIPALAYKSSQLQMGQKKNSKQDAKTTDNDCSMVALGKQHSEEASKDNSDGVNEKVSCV
In short: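 Antagonist-mode intracellular calcium assay: DOI (4 nM) added after 5 min compound pre-incubation at room temperature to dye-loaded HTR2A-CHO cells. Fluorescence followed for 3 min, sampled every second.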

[12] = molecular target: 5-hydroxytryptamine receptor 2A (Homo sapiens) (UniProt P28223); test: 5-hydroxytryptamine receptor 2A (HTR2A) small molecule agonists, cell-based qHTS assay (AID 1963587); further: nearly all actives have a fitted effect of over 30% in size
In short: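 HTR2A-CHO cells, plated 18 h at 37 C/5% CO2, dye-loaded 1 h at 37 C; compounds in DMSO added by pin tool (agonist mode). Intracellular calcium flux read as kinetic fluorescence on FDSS over 2 min at 1 s intervals.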

[13] = molecular target: Muscarinic acetylcholine receptor M1 (Homo sapiens) (UniProt P11229); test: Cholinergic receptor muscarinic 1 (CHRM1) small molecule antagonists, cell-based qHTS assay (AID 1963588); further: nearly all actives have a fitted effect of over 40% in size
Chain of Muscarinic acetylcholine receptor M1 (Homo sapiens) (P11229 whole entry, looked up): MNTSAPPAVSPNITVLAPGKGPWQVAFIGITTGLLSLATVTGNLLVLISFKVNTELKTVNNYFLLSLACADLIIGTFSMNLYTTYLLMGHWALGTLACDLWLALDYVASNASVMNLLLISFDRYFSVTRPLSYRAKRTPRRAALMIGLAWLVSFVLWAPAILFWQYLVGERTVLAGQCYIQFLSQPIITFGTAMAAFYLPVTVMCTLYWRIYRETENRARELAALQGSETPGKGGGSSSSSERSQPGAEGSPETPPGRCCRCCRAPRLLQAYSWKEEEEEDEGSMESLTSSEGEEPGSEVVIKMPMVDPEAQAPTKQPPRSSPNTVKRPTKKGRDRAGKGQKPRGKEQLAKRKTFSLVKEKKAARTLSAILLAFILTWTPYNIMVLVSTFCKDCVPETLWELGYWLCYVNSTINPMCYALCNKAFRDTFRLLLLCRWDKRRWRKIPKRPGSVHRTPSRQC
In short: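 CHRM1-CHO calcium-flux assay, antagonist mode. Cells were seeded 18 h, dye-loaded 1 h at 37 C and given compound for 5 min at RT, then acetylcholine was added at 50nM. FDSS fluorescence was read 3 min; 15 concentrations, three runs.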

[14] = molecular target: Muscarinic acetylcholine receptor M1 (Homo sapiens) (UniProt P11229); test: Cholinergic receptor muscarinic 1 (CHRM1) small molecule agonists, cell-based qHTS assay (AID 1963589); further: nearly all actives have a fitted effect of over 35% in size
In short: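 CHO cells stably expressing human CHRM1, seeded 18 h at 37 C/5% CO2, dye-loaded 1 h at 37 C, then given compound in agonist mode; intracellular calcium fluorescence read kinetically at 1 s intervals. Fifteen concentrations, three independent runs.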

[15] = cAMP Responsive Elements (CRE) small molecule agonists, cell-based qHTS assay (AID 1963590)
In short: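 CRE-bla HEK 293T cells in DMEM with 10% dialyzed FBS, NEAA, pyruvate and 25 mM HEPES were plated 18 h at 37 C/5% CO2, then exposed to compounds in DMSO for 3 h before LiveBLAzer B/G FRET substrate addition.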

[16] = cAMP Responsive Elements (CRE) small molecule antagonists, cell-based qHTS assay (AID 1963591; active means well fitted inhibition curve with a large enough effect in the signal ratio in the repeat runs, not every such curve was filed as active; the % refers to the signal ratio)
In short: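 CRE-bla HEK293T cells were plated 18 h at 37 °C/5% CO2, pinned with compound in DMSO, then stimulated with NKH477 at 0.25 uM final for 3 h. LiveBLAzer B/G FRET substrate was added and plates incubated 2 h at room temperature.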

[17] = molecular target: Beta-2 adrenergic receptor (Homo sapiens) (UniProt P07550); test: Adrenergic beta2 receptor (ADRB2) small molecule antagonists, cell-based qHTS assay (AID 1963592); further: series mostly up to about 92 µM; nearly all actives have a fitted effect of over 50% in size
Chain of Beta-2 adrenergic receptor (Homo sapiens) (P07550 whole entry, looked up): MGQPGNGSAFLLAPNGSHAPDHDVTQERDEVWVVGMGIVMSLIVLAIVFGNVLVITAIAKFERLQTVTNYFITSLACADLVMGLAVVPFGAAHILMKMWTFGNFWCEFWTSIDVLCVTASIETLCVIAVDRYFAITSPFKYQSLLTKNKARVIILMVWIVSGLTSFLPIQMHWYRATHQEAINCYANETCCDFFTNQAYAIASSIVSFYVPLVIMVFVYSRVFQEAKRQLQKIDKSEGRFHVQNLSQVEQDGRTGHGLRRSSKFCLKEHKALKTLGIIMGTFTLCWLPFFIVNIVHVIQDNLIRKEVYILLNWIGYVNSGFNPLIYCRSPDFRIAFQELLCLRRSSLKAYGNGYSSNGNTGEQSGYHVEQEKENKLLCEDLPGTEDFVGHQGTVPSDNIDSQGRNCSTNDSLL
In short: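 Cells (CHO, stable ADRB2 overexpression) incubated 18-20hr at 37C; compounds added from DMSO; agonist mix (1nM isoproterenol, 100uM IBMX, 25uM Ro-20-1724) added; 0.5hr RT; d2-cAMP and anti-cAMP-cryptate added; 1hr RT; 665/615 nm read.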

[18] = molecular target: D(2) dopamine receptor (Homo sapiens) (UniProt P14416); test: Dopamine D2 receptor (DRD2) small molecule agonists, cell-based qHTS assay (AID 1963594); further: nearly all actives have a fitted effect of over 35% in size
Chain of D(2) dopamine receptor (Homo sapiens) (P14416 whole entry, looked up): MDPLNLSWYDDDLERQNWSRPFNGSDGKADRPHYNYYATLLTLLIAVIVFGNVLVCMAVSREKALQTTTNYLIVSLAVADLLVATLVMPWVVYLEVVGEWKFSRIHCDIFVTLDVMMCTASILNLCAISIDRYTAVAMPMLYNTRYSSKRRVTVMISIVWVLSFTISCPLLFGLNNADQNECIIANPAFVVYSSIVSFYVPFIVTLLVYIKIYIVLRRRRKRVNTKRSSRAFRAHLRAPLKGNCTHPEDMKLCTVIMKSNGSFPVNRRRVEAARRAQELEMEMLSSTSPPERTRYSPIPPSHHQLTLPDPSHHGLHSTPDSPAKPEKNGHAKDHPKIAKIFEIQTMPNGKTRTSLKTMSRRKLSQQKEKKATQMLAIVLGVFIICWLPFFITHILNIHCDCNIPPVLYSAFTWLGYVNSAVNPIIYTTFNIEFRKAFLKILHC
In short: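 HEK293 cells stably expressing DRD2 were cultured 24 h at 37 C, then given Ro20-1724 (0.1 mM final) and compounds for 10 min at room temperature. NKH477 (200nM) was then added for 30 min. cAMP was read by HTRF.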

[19] = molecular target: D(2) dopamine receptor (Homo sapiens) (UniProt P14416); test: Dopamine D2 receptor (DRD2) small molecule antagonists, cell-based qHTS assay (AID 1963595; active means well fitted inhibition curve with a large enough effect in the signal ratio in the repeat runs, with a control signal flat; the % refers to the signal ratio)
In short: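 Antagonist mode in DRD2-HEK293 cells: after compound addition with 0.1 mM Ro20-1724, cells received quinpirole (12 nM) and NKH477 (200 nM) for 30 min at room temperature; HTRF cAMP read after 1 h detection.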

[20] = molecular target: Beta-2 adrenergic receptor (Homo sapiens) (UniProt P07550); test: Adrenergic beta2 receptor (ADRB2) small molecule agonists, cell-based qHTS assay (AID 1963593);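 further: CHO cells stably overexpressing human ADRB2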
In short: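 CHO cells stably over-expressing ADRB2 were plated overnight at 37C, then dosed with compounds plus a stimulation mix containing 100uM IBMX and 25uM Ro-20-1724 for 0.5hr at room temperature. cAMP was measured by HTRF competition, 1hr.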

Measured: Potency

CC(=O)OCC(C)OC(C)=O (stereo not given)
not listed: [20]
inactive: all other assays above

Cc1ccccn1
inactive: all assays above

Cc1c(Nc2ncccc2C(=O)O)cccc1C(F)(F)F
inactive: all assays above

C[C@@H](N)C(=O)O
inactive: all assays above

CC(C)=CCCC(C)CCOC=O (stereo not given)
inactive: all assays above

CC(=O)OCC=C(C)C
not listed: [17]
inactive: all other assays above

COCCOC[C@H](CC1(C(=O)NC2CCC(C(=O)O)CC2)CCCC1)C(=O)Oc1ccc2c(c1)CCC2 (stereo not given in full)
not listed: [16] | [18] | [20]
inactive: all other assays above
